Screening results as filed in PubChem BioAssay.
TDP1 cell CPT: qHTS for Inhibitors of human tyrosyl-DNA phosphodiesterase 1 (TDP1): qHTS in cells in presence of CPT; chicken DT40 Tdp1-/-;hTDP1 cells + 20 nM CPT, ATP luminescence, 48 h; Potency, µM (series often up to 46.2 µM), usual class: inhibitors; 420,000 tested, 12% active; AID 686979, 2013; further: nearly all actives have a fitted effect of over 55% in size
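Chicken DT40 Tdp1-/- cells stably complemented with human TDP1 were seeded at 400 cells/well in medium containing 20 nM camptothecin, exposed to pin-transferred compounds, and grown at 37 °C for at least 48 hr. Viability was read as ATP luminescence.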
HT1080NT lethal: qHTS for induction of synthetic lethality in tumor cells producing 2HG: qHTS for the HT-1080-NT fibrosarcoma cell line | 360,000 tested, 1.6% active | HT-1080-NT fibrosarcoma viability, CellTiter-Glo ATP luminescence, 48 h | Potency, µM (titrated, usually from 46.1 µM), hits mostly cytotoxic;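 further: NT is the 2HG producing partner of a matched IDH1 knockdown line; nearly all actives have a fitted effect of over 55% in size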
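Viability by CellTiter-Glo luminescence after 48 h compound exposure at 37C of HT-1080-NT cells (750/well, RPMI, 5% FBS). % activity scaled between DMSO wells and medium-only wells, then curve-fitted and categorized by curve class.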
TDP1 cell noCPT: qHTS for Inhibitors of human tyrosyl-DNA phosphodiesterase 1 (TDP1): qHTS in cells in absence of CPT; DT40 Tdp1-/- hTDP1 cells, no CPT, ATP luminescence, 48 h; Potency, µM (doses to about 46.2 µM), hits mostly inhibitors; 420,000 tested, 15% active; further: nearly all actives have a fitted effect of over 55% in size
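Growth of hTDP1-complemented DT40 Tdp1-knockout cells is measured by ATP luminescence after at least 48 hr compound exposure at 37 °C, with DMSO substituting for the 20 nM CPT used in the parallel screen.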
IL1B secr inh: qHTS for Inhibitors of Inflammasome Signaling: IL-1-beta AlphaLISA Primary Screen; THP-1 LPS/ATP IL-1B secretion, AlphaLISA, 16 h; active compounds read low; activity change, % at 57.5 µM; 360,000 tested, 4.7% active; AID 743279, 2014; in the data active means activity change below about -50%; inconclusive means mostly about -30% to -49%
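Secreted IL-1B measured by AlphaLISA bead assay after 16 h compound exposure of THP-1 cells; compounds (final up to 57.5 uM) added 1 h before LPS (250 ng/mL) and ATP (1.25 mM) stimulation; lower signal means less secretion.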
HT1080 IDH1KD tx: qHTS for induction of synthetic lethality in tumor cells producing 2HG: qHTS for the HT-1080-IDH1KD cell line | HT-1080 IDH1 knockdown viability, ATP luminescence, 48 h | Potency, µM (top dose mostly 46.1 µM), hits mostly cytotoxic | AID 686971, 2013 | 360,000 tested, 2% active
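IDH1KD HT-1080 cells, 750/well, RPMI + 5% FBS; compound pinned after 2 h settling; 48 h, 37 °C; CellTiter-Glo luminescence; % activity normalised to DMSO and no-cell wells; curves fitted, classed by r2 and efficacy.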
Of the large screens only hits and unclear results are named; the others gave an inactive call. Rows were chosen to be rich in hits. Some 19% of all compounds tested hit in one or more screens of this group. Unless noted, the call rests on the fitted dose curve; in most records, active means well fitted curve in the direction sought with a large enough effect; inconclusive means small, poorly fitted or top-dose-only effect, or another doubt; inactive means no such curve, though single readings can be large; an effect the other way counts as inactive or inconclusive.

O=C(Nc1cccc(S(=O)(=O)N2CCOCC2)c1)c1cc2ccccc2o1	none
O=C(c1cc(-c2ccncc2)nc2ccccc12)N1CCOCC1	none
C#CCNC(=O)C1=C[C@@H](c2coc3ccccc3c2=O)C[C@@H](OCc2ccc(CO)cc2)O1	TDP1 cell CPT inconclusive
Clc1nc(NCc2cccs2)c2[nH]cnc2n1	TDP1 cell CPT 13µM, TDP1 cell noCPT 11µM (no result: HT1080NT lethal, IL1B secr inh, HT1080 IDH1KD tx)
Cc1cccc(C)c1NC(=O)C(c1ccncc1)n1c(=O)c(-c2cc3ccccc3[nH]2)nc2ccccc21 (stereo not drawn)	TDP1 cell CPT 12µM, HT1080NT lethal 21µM, TDP1 cell noCPT 21µM, HT1080 IDH1KD tx 18µM
Brc1ccc2nc(C3CCCCC3)c(Cc3ccccc3)n2c1	TDP1 cell CPT inconclusive, TDP1 cell noCPT inconclusive, HT1080 IDH1KD tx inconclusive
Cc1cc(C)c2sc(N(CCN(C)C)C(=O)c3cc(Cl)sc3Cl)nc2c1	TDP1 cell CPT inconclusive, TDP1 cell noCPT inconclusive
CN(Cc1ccc(F)cc1)C(=O)c1cccc(S(=O)(=O)N2CCN(c3ccccc3)CC2)c1	TDP1 cell CPT inconclusive, TDP1 cell noCPT 23µM
CC1CCN(CCOCCOc2ccc(Cl)cc2Br)CC1	TDP1 cell CPT 13µM, HT1080NT lethal inconclusive, TDP1 cell noCPT 21µM, IL1B secr inh inconclusive, HT1080 IDH1KD tx inconclusive
CCN1CCN(C(=S)NC(CC(=O)c2ccccc2)c2ccccc2)CC1 (stereo not drawn)	IL1B secr inh inconclusive
CC1CCN(S(=O)(=O)c2ccc(C(=O)OC(C)C(=O)N(C)C3CCCCC3)cc2)CC1 (stereo not drawn)	TDP1 cell CPT inconclusive, TDP1 cell noCPT 26µM
COc1ccc(-c2ccc(N3C(c4cc(OC)cc(OC)c4)=Cc4ccc(OC)cc4C3CC(C)=O)cc2)cc1 (stereo not drawn)	TDP1 cell CPT 5.17µM, HT1080NT lethal inconclusive, TDP1 cell noCPT 6.51µM, HT1080 IDH1KD tx inconclusive
C#CCOCCOCCOCCNc1nc(N2CCN(C(=O)Cn3cc(CCO)nn3)CC2)nc(N2CCN(C(=O)Cn3cc(CCCCN)nn3)CC2)n1	none
CC(O)c1nc2ccccc2n1Cc1ccccc1 (stereo not drawn)	none
CCNC(=O)C1(C)CCN(Cc2ccccc2-c2ccccc2)C1 (stereo not drawn)	TDP1 cell CPT inconclusive, TDP1 cell noCPT inconclusive
C#CCn1cc(CNC[C@H]2O[C@@H](n3cnc4c(=O)[nH]c(N)nc43)[C@H](O)[C@@H]2O)c2ccccc21	none
COc1ccc(/C=C2\C(=O)N(Cc3ccc(F)cc3)CC(=O)N2Cc2ccccc2)cc1	TDP1 cell CPT 23µM, TDP1 cell noCPT 26µM
CCOc1ccc(NC(=O)c2c(NC(=O)c3ccco3)sc3c2CCC(C(C)(C)C)C3)cc1 (stereo not drawn)	none (no result: HT1080NT lethal, IL1B secr inh, HT1080 IDH1KD tx)
CC1(C)CC(=O)C(C=NCCN2CCN(C(=O)C34CC5CC(CC(C5)C3)C4)CC2)=C(O)C1	TDP1 cell noCPT inconclusive
Cc1ccc(S/C(=N/S(=O)(=O)c2ccc(Cl)cc2)c2ccccc2)cc1	TDP1 cell CPT 11.2µM, TDP1 cell noCPT 10µM (no result: HT1080NT lethal, IL1B secr inh, HT1080 IDH1KD tx)
CCc1ccc(NC(=O)c2cc3c(C)nc4ccccc4c3o2)cc1	TDP1 cell CPT 18µM, TDP1 cell noCPT 16µM, IL1B secr inh -139, HT1080 IDH1KD tx inconclusive
C[C@@H](NC(=O)c1ncn2c1c(=O)[nH]c1ccc(Br)cc12)c1ccccc1	TDP1 cell CPT inconclusive, TDP1 cell noCPT 21µM
CC1(C(=O)NS(=O)(=O)C2CC2)CCCN(C(=O)c2cccc(Cl)c2)C1 (stereo not drawn)	TDP1 cell CPT 7.31µM, TDP1 cell noCPT 1.46µM
CCOC(=O)C1CCCN(S(=O)(=O)c2csc(C(N)=O)c2)C1 (stereo not drawn)	TDP1 cell CPT inconclusive, TDP1 cell noCPT 15µM (no result: HT1080NT lethal, IL1B secr inh, HT1080 IDH1KD tx)
CC(C)(C)/C(O)=C(/C#N)c1nc2ccccc2[nH]1	TDP1 cell CPT inconclusive, TDP1 cell noCPT inconclusive
O=C(C1CCCN(S(=O)(=O)c2cccc3cccnc23)C1)N1CCc2ccccc21 (stereo not drawn)	TDP1 cell CPT 23.1µM, TDP1 cell noCPT 16.4µM
Cc1ccc(C)c(NS(=O)(=O)c2ccc3oc(=O)c4ncn(C)c4c3c2)c1	none (no result: HT1080NT lethal, IL1B secr inh, HT1080 IDH1KD tx)
COc1cc(C2C(C#N)=C(N)Oc3cc(O)ccc32)cc2c1OCO2 (stereo not drawn)	TDP1 cell CPT inconclusive, HT1080NT lethal inconclusive, TDP1 cell noCPT inconclusive, HT1080 IDH1KD tx 21µM
CCCOc1ccc(C(=O)NC(=S)N2CCN(c3ncc4c(=O)c(C(=O)O)cn(CC)c4n3)CC2)cc1	TDP1 cell CPT 23µM, TDP1 cell noCPT inconclusive
CCCCOc1ccc(CN(CCO)CCO)cc1[N+](=O)[O-]	TDP1 cell CPT 18µM
Cc1onc(-c2ccccc2Cl)c1C(=O)Nc1ccc(S(=O)(=O)N2CCCC2)cc1	TDP1 cell CPT inconclusive, TDP1 cell noCPT inconclusive
CN1C(=O)CSC1=Nc1cccc(Cl)c1	none
O=C(C1CCC(Cn2c(=S)[nH]c3ccccc3c2=O)CC1)N1CCN(c2ccccn2)CC1 (stereo not drawn)	TDP1 cell CPT inconclusive, TDP1 cell noCPT 23µM
CCc1cc(-c2nnn(-c3cc(C(C)C)ccc3C)c2CC)ccc1-c1cn(CCc2c[nH]c3ccccc23)nn1	TDP1 cell CPT 23µM, TDP1 cell noCPT inconclusive, HT1080 IDH1KD tx inconclusive
COc1ccc(-c2cc3cc4c(cc3cn2)OCO4)cc1	none
OC(c1ccc(Cl)cc1)c1ncc(-c2cccc(C(F)(F)F)c2)[nH]1 (stereo not drawn)	TDP1 cell CPT inconclusive, HT1080NT lethal inconclusive, TDP1 cell noCPT 20.6µM, IL1B secr inh inconclusive, HT1080 IDH1KD tx inconclusive
COc1ccc(/C(N)=N/OC(=O)c2c(-c3ccccc3Cl)noc2C)cc1OC	TDP1 cell CPT 21µM, HT1080NT lethal inconclusive, TDP1 cell noCPT inconclusive, IL1B secr inh -91, HT1080 IDH1KD tx 16µM
Cc1ccc(C(=O)N[C@H](C(=O)OCc2cc(=O)oc3cc(C)ccc23)C(C)C)cc1	TDP1 cell noCPT inconclusive
CCN(c1ccccc1)S(=O)(=O)c1ccc(OC)c(NC(=O)C2CCC2)c1	TDP1 cell CPT inconclusive, TDP1 cell noCPT inconclusive, HT1080 IDH1KD tx inconclusive
O=C(Nc1cccnc1)c1ccc(CN2CCc3ccccc3C2)cc1	TDP1 cell CPT inconclusive, TDP1 cell noCPT 16µM
CCN(CC)C(=O)C1CCCN(c2ccc([N+](=O)[O-])cc2/C=N/NC(=O)c2ccccc2)C1 (stereo not drawn)	TDP1 cell noCPT inconclusive
